The target of test [1] is Progesterone receptor (Homo sapiens) (UniProt P06401). The test can be described thus: qHTS assay to identify small molecule agonists of the progesterone receptor (PR) signaling pathway (AID 1346784; calls by dose curve; also: nearly all actives have a fitted effect of over 30% in size). A digest of the protocol:
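PR-UAS-bla HEK 293T cells (beta-lactamase reporter under UAS) in 2% charcoal-stripped FBS, dosed with 23 nL compound after 6 hr, incubated 16hr at 37C. LiveBLAzer B/G FRET substrate added, fluorescence read after 2 hours.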

Test [2] is described as follows: qHTS assay to identify small molecule antagonists of the progesterone receptor (PR) signaling pathway - cell viability counter screen (AID 1346798). Also: series mostly up to about 92 µM; nearly all actives have a fitted effect of over 50% in size. A digest of the protocol: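 PR-UAS-bla HEK293T cells, 3,000/well in 2% charcoal-stripped FBS medium, dosed with compounds plus R5020 agonist and incubated 16 h at 37C. Viability then measured in the same wells by CellTiter-Glo luminescence after 30 min at RT.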

Test [3] is described as follows: qHTS assay to identify small molecule agonists of the progesterone receptor (PR) signaling pathway - cell viability counter screen (AID 1346799; calls by dose curve; also: nearly all actives have a fitted effect of over 45% in size). The method in brief: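 Counter screen in the PR-UAS-bla HEK293T wells (2% charcoal-stripped FBS, 16 h compound exposure at 37 C) after the bla read. CellTiter-Glo added, 30 min at room temperature, luminescence read as cell viability.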

A short description of test [4]: qHTS assay to identify small molecule antagonists of the TGF-beta/Smad signaling pathway - cell viability counter screen (AID 1346824). Also: nearly all actives have a fitted effect of over 50% in size. A digest of the protocol:
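SBE-bla HEK 293T cells, incubated overnight, then compound plus 0.25 ng/mL TGF-beta1 (stock added) for 5 hr at 37 C. Viability was read in the same wells by CellTiter-Glo luminescence after 30 min at room temperature.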

A short description of test [5]: qHTS assay to identify small molecule agonists of the TGF-beta/Smad signaling pathway - cell viability counter screen (AID 1346829). Also: top concentration of the series differs between compounds; nearly all actives have a fitted effect of over 45% in size. The method in brief: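 HEK 293T SBE-bla line, 5 hr compound exposure at 37 C, multiplexed CellTiter-Glo viability read by luminescence.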
Test [6] can be described thus: qHTS assay to identify small molecule agonists of the TGF-beta/Smad signaling pathway (AID 1346859; active = well fitted activation curve with a large enough effect in the signal ratio in the repeat runs, not every such curve was filed as active; the % refers to the signal ratio; also: series mostly up to about 77 µM). A digest of the protocol: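 SBE-bla HEK293T cells plated overnight, then compound exposure for 5 h at 37 C. Beta-lactamase reporter read with LiveBLAzer B/G FRET substrate after 2 h at room temperature, fluorescence at 405 nm excitation, 460/530 nm emission.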
Test [7] deals with Thyrotropin-releasing hormone receptor (Homo sapiens) (UniProt P34981). Kind of test: qHTS assay to identify small molecule antagonists of the thyrotropin-releasing hormone receptor (TRHR) signaling pathway (AID 1346877; active = well fitted inhibition curve with a large enough effect in the repeat runs, not every such curve was filed as active; also: series mostly up to about 51 µM). A digest of the protocol: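 Overnight-plated (18 h, 37 °C) HEK293 cells expressing TRHR were dye-loaded 2 h, treated with compound, then stimulated with TRH at 1 nM final. Fluorescence intensity was captured every second for 3 min.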
Thyrotropin-releasing hormone receptor (Homo sapiens), sequence (P34981 whole entry, looked up): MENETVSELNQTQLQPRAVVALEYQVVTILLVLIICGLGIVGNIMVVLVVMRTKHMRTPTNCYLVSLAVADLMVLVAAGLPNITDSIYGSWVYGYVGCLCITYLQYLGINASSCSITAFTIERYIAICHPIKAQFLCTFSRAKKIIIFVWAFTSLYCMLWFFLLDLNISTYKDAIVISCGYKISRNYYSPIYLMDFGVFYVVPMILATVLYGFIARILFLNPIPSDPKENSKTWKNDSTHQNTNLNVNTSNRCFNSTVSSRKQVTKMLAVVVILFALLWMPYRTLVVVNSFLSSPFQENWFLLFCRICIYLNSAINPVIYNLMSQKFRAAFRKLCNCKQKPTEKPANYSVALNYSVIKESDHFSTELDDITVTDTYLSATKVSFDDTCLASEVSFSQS

For test [8] the target is unchanged. The test can be described thus: qHTS assay to identify small molecule agonists of the thyrotropin-releasing hormone receptor (TRHR) signaling pathway (AID 1346891; calls by dose curve; also: series mostly up to about 58 µM). A digest of the protocol:
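HEK293 cells expressing TRHR plated 18 h at 37 C/5% CO2, calcium dye-loaded 2 h at 37 C, then compound added (agonist mode); kinetic calcium fluorescence read 3 min at 1 s intervals; 15 concentrations in triplicate.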

A short description of test [9]: Caspase-3/7 induction in HepG2 cells by small molecules, qHTS assay (AID 1346978). Also: nearly all actives have a fitted effect of over 15% in size. Also: potency is read from the fitted curve at half-maximal effect. The method in brief: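 Wild-type HepG2 cells, 2,000/well, settled 5 hr at 37 C and 5% CO2, then compound-treated for 17 hr; caspase-3/7 activity read by luminescent Caspase-Glo 3/7 after 30 min at room temperature.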
A short description of test [10]: Caspase-3/7 induction in HepG2 cells by small molecules, qHTS cell viability counter screen (AID 1346981). Also: nearly all actives have a fitted effect of over 30% in size. Also: potency is read from the fitted curve at half-maximal effect. The method in brief:
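Treatment of HepG2 cells with DMSO-delivered compounds ran 16 hr at 37 C following a 5-hr pre-incubation of 2,000 cells/well. CellTiter-Fluor fluorescence, read after 1 hr, served as the viability measure in a qHTS format.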

The target of test [11] is Nuclear receptor subfamily 1 group I member 2 (Homo sapiens) (UniProt O75469). Kind of test: Human pregnane X receptor (PXR) small molecule agonists, qHTS assay (AID 1346982). Also: nearly all actives have a fitted effect of over 35% in size. Also: potency is read from the fitted curve at half-maximal effect. A digest of the protocol: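 Stable HepG2 line reporting PXR-mediated CYP3A4 expression via luciferase. Treatment: 24 hr with compounds in DMSO at 37 C. Detection: ONE-Glo luminescence.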
Nuclear receptor subfamily 1 group I member 2 (Homo sapiens), sequence (O75469 whole entry, looked up): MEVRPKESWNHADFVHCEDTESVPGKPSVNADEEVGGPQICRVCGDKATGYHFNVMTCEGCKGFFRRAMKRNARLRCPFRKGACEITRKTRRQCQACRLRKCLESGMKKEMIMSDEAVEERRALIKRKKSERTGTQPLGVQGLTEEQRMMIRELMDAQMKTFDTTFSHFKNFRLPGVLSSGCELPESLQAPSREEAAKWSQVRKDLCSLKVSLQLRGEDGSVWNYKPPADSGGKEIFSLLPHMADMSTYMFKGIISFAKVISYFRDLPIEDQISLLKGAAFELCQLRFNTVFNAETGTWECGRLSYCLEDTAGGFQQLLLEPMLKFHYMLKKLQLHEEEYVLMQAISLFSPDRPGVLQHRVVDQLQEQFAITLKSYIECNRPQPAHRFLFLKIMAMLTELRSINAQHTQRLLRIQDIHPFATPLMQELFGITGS
In test [12] the target is Acetylcholinesterase (Homo sapiens) (UniProt P22303). The test can be described thus: Acetylcholinesterase (AChE) small molecule antagonists: colormetric cell-based qHTS assay (AID 1347395; calls by dose curve; also: nearly all actives have a fitted effect of over 30% in size; also: potency is read from the fitted curve at half-maximal effect). A digest of the protocol:
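SH-SY5Y cells attached overnight, exposed to compound 30 min at 37 C, then given DTNB/acetylthiocholine; after 90 min at 37 C, colorimetric thiocholine read gives cellular AChE activity.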

A short description of test [13]: Human pregnane X receptor (PXR) small molecule agonists, qHTS cell viability counter screen (AID 1346977). Also: nearly all actives have a fitted effect of over 50% in size. Also: potency is read from the fitted curve at half-maximal effect. A digest of the protocol: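 PXR-Luc HepG2 cells (2,000/well, 5% charcoal-stripped FBS) preincubated 5 hr, then exposed to compounds 24 hr at 37 C. Viability read in the same wells by CellTiter-Fluor fluorescence, reagent added at 23 hr, 1 hr incubation.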
The nature of test [14]: Caspase-3/7 induction in CHO-K1 cells by small molecules, qHTS cell viability counter screen (AID 1346979). Also: nearly all actives have a fitted effect of over 35% in size. Also: potency is read from the fitted curve at half-maximal effect. A digest of the protocol:
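Wild-type CHO-K1 cells (1,500/well) treated with compound after 5 h plating; after 16 h at 37C, viability read as CellTiter-Fluor fluorescence following 1 h reagent incubation, in the same wells as the caspase read.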

Test [15] is described as follows: Caspase-3/7 induction in CHO-K1 cells by small molecules, qHTS assay (AID 1346980). Also: nearly all actives have a fitted effect of over 15% in size. Also: potency is read from the fitted curve at half-maximal effect. A digest of the protocol: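 Wild-type CHO-K1 cells exposed to compounds for 17hr at 37 C, 5% CO2. Caspase-3/7 activity then measured by Caspase-Glo 3/7 luminescence after 30min at room temperature.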
Test [16] deals with Progesterone receptor (Homo sapiens) (UniProt P06401). Kind of test: qHTS assay to identify small molecule antagonists of the progesterone receptor (PR) signaling pathway (AID 1346795; active = well fitted inhibition curve with a large enough effect in the signal ratio in the repeat runs, not every such curve was filed as active; the % refers to the signal ratio; also: potency is read from the fitted curve at half-maximal effect). A digest of the protocol: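 PR-UAS-bla HEK293T cells with beta-lactamase reporter under UAS control, in 2% charcoal-stripped FBS, treated with compounds plus 1 nM promegestone (R5020, final) for 16 hr at 37C. Read-out: FRET beta-lactamase substrate fluorescence after 2 hr at room temperature.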
Progesterone receptor (Homo sapiens), sequence (P06401 whole entry, looked up): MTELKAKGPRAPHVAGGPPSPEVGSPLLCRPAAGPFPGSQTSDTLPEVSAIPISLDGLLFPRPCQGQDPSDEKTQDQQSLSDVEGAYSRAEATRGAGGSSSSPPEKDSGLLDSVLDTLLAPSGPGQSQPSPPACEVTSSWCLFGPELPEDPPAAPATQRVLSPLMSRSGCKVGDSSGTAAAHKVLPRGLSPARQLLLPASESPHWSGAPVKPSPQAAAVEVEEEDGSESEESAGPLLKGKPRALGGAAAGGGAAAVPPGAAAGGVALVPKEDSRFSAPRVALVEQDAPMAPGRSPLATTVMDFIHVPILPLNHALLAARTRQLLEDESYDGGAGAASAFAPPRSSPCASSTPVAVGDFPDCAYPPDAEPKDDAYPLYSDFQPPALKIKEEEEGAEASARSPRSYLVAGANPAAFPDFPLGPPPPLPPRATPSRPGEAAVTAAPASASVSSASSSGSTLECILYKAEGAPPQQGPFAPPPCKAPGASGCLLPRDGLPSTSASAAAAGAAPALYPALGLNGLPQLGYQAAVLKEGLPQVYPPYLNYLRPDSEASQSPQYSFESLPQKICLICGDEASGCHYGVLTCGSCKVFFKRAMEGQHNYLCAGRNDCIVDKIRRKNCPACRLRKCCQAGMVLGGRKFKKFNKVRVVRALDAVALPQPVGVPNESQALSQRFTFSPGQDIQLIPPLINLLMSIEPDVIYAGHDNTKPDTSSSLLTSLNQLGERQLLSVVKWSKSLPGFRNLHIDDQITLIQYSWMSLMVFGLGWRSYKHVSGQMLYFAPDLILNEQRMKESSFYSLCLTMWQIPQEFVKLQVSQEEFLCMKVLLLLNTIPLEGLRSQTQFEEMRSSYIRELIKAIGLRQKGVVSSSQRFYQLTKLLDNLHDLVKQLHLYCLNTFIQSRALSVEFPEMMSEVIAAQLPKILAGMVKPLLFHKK

Test [17] has as its target Nuclear receptor subfamily 1 group I member 2 (Rattus norvegicus) (UniProt Q9R1A7). The test can be described thus: Rat pregnane X receptor (rPXR) activation by small molecules, qHTS assay (AID 1346983). Also: nearly all actives have a fitted effect of over 20% in size. Particulars: rPXR luciferase reporter cells, One-Glo luminescence, 24 h; max activation: active compounds read high. The method in brief:
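Cell-based rPXR activation assay: rPXR cells, 2,000 per well, rested 5hr at 37 C, then exposed to compounds in DMSO for 24 hr at 37 C. Luciferase activity read by One-Glo luminescence after 30 min at room temperature.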

Test [18] deals with Nuclear receptor subfamily 1 group I member 2 (Homo sapiens) (UniProt O75469). Kind of test: CYP3A4 induction through human pregnane X receptor (PXR) by small molecules, qHTS assay (AID 1346984). Also: nearly all actives have a fitted effect of over 40% in size. The method in brief: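 After 24 h at 37C with compound, DPX-2 cells (HepG2, co-transfected PXR response element and CYP3A4 promoter-luciferase) got 3uM final P450-Glo Luciferin-IPA for 3 h; One-Glo luminescence followed.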

The target is the same in test [19]. Kind of test: Human pregnane X receptor (PXR) activation by small molecules, qHTS assay (AID 1346985). Also: nearly all actives have a fitted effect of over 40% in size. The method in brief:
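DPX-2 cells (HepG2 co-transfected with a PXR response element and a CYP3A4-promoter luciferase construct) were seeded at 2,000 per well, rested 5 hr at 37C, then exposed to DMSO-dissolved compounds for 24 hr. Activation was read as luciferase luminescence.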

The structures appear in SMILES notation. A number with no mark means an inactive call. Inconclusive results are not listed. Calls of active or inactive are those of the source. Unless noted, calls follow the shape of the dose curve; as a rule, active = well fitted curve in the direction sought with a large enough effect in the repeat runs; inconclusive = weak or mixed curves; inactive = no such curve, though single readings can be large; an effect the other way counts as inactive or inconclusive.

For 9 compounds, Potency, outcome and max activation results are on record in PubChem BioAssay (Tox21).
% is scaled to controls: 0 for no effect and ±100 for the full control effect.

Acetylcholinesterase (Homo sapiens), sequence (P22303 whole entry, looked up): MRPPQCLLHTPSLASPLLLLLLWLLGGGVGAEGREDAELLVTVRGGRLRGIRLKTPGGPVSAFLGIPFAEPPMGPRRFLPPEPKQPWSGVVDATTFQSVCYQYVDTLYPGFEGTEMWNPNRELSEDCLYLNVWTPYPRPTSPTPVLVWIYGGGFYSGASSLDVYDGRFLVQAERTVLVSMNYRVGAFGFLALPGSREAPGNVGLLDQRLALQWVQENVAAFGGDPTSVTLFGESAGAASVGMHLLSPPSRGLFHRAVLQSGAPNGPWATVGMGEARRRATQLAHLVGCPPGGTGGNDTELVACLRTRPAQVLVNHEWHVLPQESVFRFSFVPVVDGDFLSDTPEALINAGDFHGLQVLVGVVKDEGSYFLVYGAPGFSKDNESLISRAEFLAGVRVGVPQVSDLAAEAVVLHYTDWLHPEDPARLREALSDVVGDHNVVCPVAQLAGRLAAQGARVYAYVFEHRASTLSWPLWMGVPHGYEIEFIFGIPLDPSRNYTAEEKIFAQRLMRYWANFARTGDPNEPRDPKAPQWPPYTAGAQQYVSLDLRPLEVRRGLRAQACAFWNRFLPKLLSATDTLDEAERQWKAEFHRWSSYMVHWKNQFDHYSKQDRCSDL
Nuclear receptor subfamily 1 group I member 2 (Rattus norvegicus), sequence (Q9R1A7 whole entry, looked up): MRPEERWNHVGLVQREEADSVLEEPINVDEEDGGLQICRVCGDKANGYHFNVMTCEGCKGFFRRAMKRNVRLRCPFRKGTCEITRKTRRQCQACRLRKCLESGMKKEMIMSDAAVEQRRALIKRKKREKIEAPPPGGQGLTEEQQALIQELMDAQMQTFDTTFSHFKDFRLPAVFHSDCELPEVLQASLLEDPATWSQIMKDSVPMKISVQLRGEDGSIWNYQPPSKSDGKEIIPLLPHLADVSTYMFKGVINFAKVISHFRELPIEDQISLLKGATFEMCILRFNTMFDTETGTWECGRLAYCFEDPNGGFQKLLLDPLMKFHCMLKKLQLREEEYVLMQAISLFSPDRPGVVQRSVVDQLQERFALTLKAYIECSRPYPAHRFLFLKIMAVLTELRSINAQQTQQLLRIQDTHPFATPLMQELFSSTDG

On to `CCOP(=S)(OCC)SCSP(=S)(OCC)OCC`, for which the Potency result in test [1], in [2], in [3], in test [4], in test [9] and in [10] was “inactive” throughout. Further, the result in [5], in test [6], in [7] and in test [8] was inactive. In addition, the results for the Potency in test [11] and in test [12] were 5.45 µM (active) and 39.9 µM (active), respectively.
For the compound `COc1cccc2c1cc([N+](=O)[O-])c1c(C(=O)O)cc3c(c12)OCO3`, the Potency result in test [2], in test [4] and in test [12] was “inactive” each time. Also, the compound was classed as inactive in [5] and in [7]. Besides, the Potency in [13] was 12.2 µM (active); in test [9], 9.69 µM (active); in test [14], 21.7 µM (active); in test [15], 9.69 µM (active); in test [10], 27.3 µM (active).
In the case of `C[C@@H]1CN(C2CCC(C#N)(c3ccc(F)cc3)CC2)CC[C@]1(C(=O)O)c1ccccc1` (some centres undefined), the Potency result in test [16], in [2], in test [3], in [4], in test [13] and in test [9] was “inactive” each time. The Potency result in [14], in test [10], in [11], in [18], in [19] and in [12] was “inactive” in each case. In addition, the outcome in test [5] and in test [6] was inactive. The max activation in test [17] was -1.37%.
`CC(CC(C#N)(c1ccccc1)c1ccccc1)N(C)C` (centres undefined): the Potency entry in [1], in [4], in test [9], in test [14], in test [15] and in [11] was “inactive” each time. In test [12], the Potency result was “inactive”. Besides, the compound was classed as inactive in test [5], in test [6] and in test [7]. Also, in test [13], the Potency is 48.3 µM (active).
With `O=c1oc2ccccc2c(O)c1C1CCCc2ccccc21` (centres undefined), the Potency result in test [16], in test [2], in test [4], in [13], in test [9] and in test [14] was “inactive” each time. Also, the Potency entry in [15], in test [10] and in [12] was “inactive” throughout. Further, the compound was called inactive in [6] and in [7].
In the case of `C[C@]1(O)CC[C@H]2[C@@H]3CCC4=CC(=O)CC[C@]4(C)[C@@]3(F)[C@@H](O)C[C@@]21C`, the Potency entry in test [2], in [13], in test [9], in [14], in [15] and in [10] was “inactive” in each case. Also, the Potency entry in [12] was “inactive”. Further, the outcome in [5] and in test [6] was inactive. Moreover, the Potency in test [11] was 48.9 µM (active).
Take `CC1(C(=O)Nc2ccc(O)c(Cl)c2Cl)CCCCC1`: the Potency result in test [1], in test [4], in test [13], in test [9], in [15] and in test [10] was “inactive” each time. The Potency entry in test [12] was “inactive”. Moreover, the Potency in test [16] was 27.3 µM (active); in test [11], 19.3 µM (active). For the same compound, the compound was called inactive in test [5], in [6] and in test [7].
Take `CC(C)CC(N(C)C)C1(c2ccc(Cl)cc2)CCC1` (centres undefined): the Potency entry in test [1], in test [16], in [2], in test [4], in test [13] and in test [9] was “inactive” throughout. Besides, the Potency entry in test [14], in test [15], in [10], in test [11], in [18] and in [19] was “inactive” throughout. Further, the outcome in [5], in test [6] and in test [7] was inactive. In addition, the max activation in [17] was -2.56%.
On to `CCN(CC)C(=O)[C@@H]1C=C2c3cccc4[nH]cc(c34)C[C@H]2N(C)C1`, for which the Potency entry in [1], in test [16], in test [4], in test [9] and in test [15] was “inactive” throughout. Besides, the outcome in test [5], in test [6], in [7] and in [8] was inactive. In addition, the Potency is 89.8 µM (active) in test [14], 80 µM (active) in test [11] and 73.8 µM (active) in [12].
